Where “and” joins values, the source holds several entries; their conditions need not be identical. Equal entries are not always repeated. Results filed as inconclusive are left out. The source holds several records for some structures; these can differ, active in one and inactive in another. Calls of active or inactive are those of the source. Unless noted, the call rests on the fitted dose curve; in most records, active means well fitted curve in the direction sought with a large enough effect in the repeat runs; inconclusive means weak or mixed curves; inactive means no such curve, though single readings can be large; an effect the other way counts as inactive or inconclusive.

Drawing on PubChem BioAssay (Tox21), this text covers Potency, outcome and activity change, positive = activation for 20 compounds.

Assay [1] can be described thus: qHTS assay to identify small molecule agonists of the hypoxia (HIF-1) signaling pathway - cell viability counter screen (AID 1224844; calls by dose curve; further: nearly all actives have a fitted effect of over 50% in size; further: potency means the concentration at half of the fitted maximal effect). The procedure, abridged:
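HRE-bla ME-180 cells in medium with 0.5% dialyzed FBS were preincubated 5 hrs at 37C, exposed to compounds for 17 hrs, then viability was read as CellTiter-Glo luminescence after 30 min at room temperature, in the reporter wells.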
On the technique in general: Quantitative high-throughput screening tests each substance at several concentrations.

The nature of assay [2]: qHTS assay to identify small molecule agonists of H2AX (AID 1224845; active means well fitted activation curve with a large enough effect in the signal ratio in the repeat runs, not every such curve was filed as active; the % refers to the signal ratio; further: potency means the concentration at half of the fitted maximal effect). Summed up: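 Wild-type CHO-K1 cells, plated overnight, exposed 3hr at 37C to 15 concentrations (0.76% DMSO final). Lysed, then HTRF anti-pH2AX (S139) cryptate and anti-H2AX-d2 antibodies, 24 hr room temperature; 665/620 nm emission read.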
A short description of assay [3]: qHTS assay to identify small molecule agonists of the hypoxia (HIF-1) signaling pathway (AID 1224846; active means well fitted activation curve with a large enough effect in the signal ratio in the repeat runs, not every such curve was filed as active; the % refers to the signal ratio). The procedure, abridged:
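HRE-bla ME-180 cells (beta-lactamase reporter under hypoxia response element) were plated at 2,000 cells/well in medium with 0.5% dialyzed FBS, rested 5 hrs, then given compounds in DMSO for 17 hrs at 37C, 5% CO2. Reporter induction was read with CCF4-AM FRET substrate.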

Assay [4] can be described thus: qHTS assay to identify small molecule agonists of H2AX - cell viability counter screen (AID 1224847; calls by dose curve; further: nearly all actives have a fitted effect of over 30% in size; further: potency means the concentration at half of the fitted maximal effect). Summed up: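 Viability of CHO-K1 (wild type) cells after 3 hr compound exposure was measured by CellTiter-Glo luminescence.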
Assay [5] is described as follows: qHTS assay to identify small molecule antagonists of the estrogen related receptor (ERR) signaling pathway from Tox21 library (AID 1224848). Further: nearly all actives have a fitted effect of over 50% in size. Further: potency means the concentration at half of the fitted maximal effect. The procedure, abridged:
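ERR reporter cell line (from NTP) seeded 2,000 cells/well, rested 6 h at 37 C/5% CO2, then pin-dosed with compounds in DMSO. After 18 h at 37 C, ONE-Glo added; luminescence read after 30 min at room temperature.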

Assay [6] is described as follows: qHTS assay to identify small molecule agonists of the estrogen related receptor (ERR) signaling pathway from Tox21 library (AID 1224849; calls by dose curve; further: nearly all actives have a fitted effect of over 15% in size). The following applies: ERR reporter cell line, ONE-Glo luciferase, 18 h. The procedure, abridged:
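ERR reporter cell line (NTP) seeded, rested 6 h at 37 C/5% CO2, then pinned with Tox21 compounds in DMSO. After 18 h at 37 C, ONE-Glo luciferase luminescence was read following 30 min at room temperature.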

Assay [7] in a line: qHTS RealTime-Glo MT Cell Viability Assay in HEK293 cells - 32 hour (AID 1224868). Further: nearly all actives have a fitted effect of over 50% in size. Further: potency means the concentration at half of the fitted maximal effect. Summed up:
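Luminescence generated by NanoLuc from substrate produced by living HEK293 cells served as the viability signal. Each value reflects the reading at its stated time point during continuous 40 h compound exposure at 37 C.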

Assay [8] is described as follows: A CellTox Green Cytotoxicity Assay to monitor cytotoxicity in HEK293 cells - 0 hour (AID 1224869). Further: nearly all actives have a fitted effect of over 50% in size. Further: potency means the concentration at half of the fitted maximal effect. Summed up:
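HEK293 cells premixed with CellTox Green dye were seeded at 600 cells/well and left 5 h at 37 C/5% CO2 before pin transfer of 23 nL compound in DMSO. Fluorescence from dye bound to dead-cell DNA was read during 40 h treatment.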

A short description of assay [9]: qHTS RealTime-Glo MT Cell Viability Assay in HepG2 cells - 40 hour (AID 1224870). Further: nearly all actives have a fitted effect of over 50% in size. Further: potency means the concentration at half of the fitted maximal effect. Summed up:
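HepG2 cells (600/well) mixed with RealTime-Glo MT reagent, settled 5 h at 37 C/5% CO2 before compound addition. Nonlytic NanoLuc luminescence from viable-cell prosubstrate reduction read repeatedly during 40 h treatment at 37 C.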

The nature of assay [10]: qHTS RealTime-Glo MT Cell Viability Assay in HepG2 cells - 24 hour (AID 1224867). Further: nearly all actives have a fitted effect of over 50% in size. Further: potency means the concentration at half of the fitted maximal effect. Summed up:
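Tox21 10K library screened in qHTS format on HepG2 cells carrying RealTime-Glo reagents. Compounds were added after a 5 h preincubation, and the luminescent signal from continuous culture was measured repeatedly during 40 h treatment.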
On the % scale 0 is the no-effect control and ±100 the full control effect.

Consider `C[C@]12C=CC(=O)C=C1CC[C@H]1[C@@H]3C[C@@H](O)[C@](O)(C(=O)CO)[C@@]3(C)C[C@H](O)[C@@]12F`, for which the Potency entry in assay [1], in assay [2], in assay [4], in assay [5], in [7] and in assay [8] was “inactive” each time. Further, the Potency result in [9] was “inactive”. Moreover, the compound was classed as inactive in assay [3]. Further, the activity change, positive = activation in [6] (at 42.5 µM (top of the series)) is 2.12% (inactive); in [6] (at 92.4 µM (top of the series)) it was -0.443% (inactive).
For `COC(=O)C(C)Oc1ccc(Oc2ncc(C(F)(F)F)cc2Cl)cc1` (stereo not given), the Potency entry in [1], in [2], in assay [4], in assay [7], in assay [8] and in assay [9] was “inactive” throughout. Further, the result in assay [3] was inactive. Also, the Potency in assay [5] is 39.1 µM (active). Further, the activity change, positive = activation in assay [6] (at 92.4 µM (top of the series)) is -47.3% (inactive) and -26.9% (inactive).
With `c1ccc2c(c1)ccc1ncccc12`, the Potency result in assay [1], in assay [2], in assay [4], in assay [5], in assay [7] and in [8] was “inactive” each time. In addition, the Potency entry in assay [9] is “inactive”. For the same compound, the result in [3] was inactive. The activity change, positive = activation in assay [6] (at 92.4 µM (top of the series)) was -5.44% (inactive).
On to `O=C(O)c1cc(=O)[nH]c(=O)[nH]1`, for which the Potency result in [1], in assay [2], in [4], in assay [5], in assay [10] and in assay [7] was “inactive” throughout. Also, the Potency result in assay [8] and in assay [9] was “inactive” in each case. In [3], the compound was called inactive. For the same compound, in assay [6] (at 92.4 µM (top of the series)), the activity change, positive = activation is 2.48% (inactive).
Regarding `O=C(O)c1ccc(O)cc1`, the Potency entry in assay [1], in assay [2], in assay [4], in assay [5], in assay [10] and in assay [7] was “inactive” in each case. Moreover, the Potency entry in [8] and in assay [9] was “inactive” each time. The compound was called inactive in assay [3]. Moreover, the activity change, positive = activation in [6] (at 92.4 µM (top of the series)) is 9.49% (inactive).
As to `CC(=O)[C@H]1CC[C@H]2[C@@H]3CC=C4C[C@@H](O)CC[C@]4(C)[C@H]3CC[C@]12C`, the Potency entry in [1], in assay [2], in assay [4], in assay [5], in assay [10] and in assay [7] was “inactive” each time. Moreover, the Potency result in assay [8] and in assay [9] was “inactive” in each case. Besides, the result in assay [3] was inactive. Moreover, the activity change, positive = activation in assay [6] (at 42.5 µM (top of the series)) is -14.3% (inactive); in [6] (at 92.4 µM (top of the series)), -23.4% (inactive).
As to `COc1cc([C@H]2Oc3cc([C@H]4Oc5cc(O)cc(O)c5C(=O)[C@@H]4O)ccc3O[C@@H]2CO)ccc1O`, the Potency entry in [1], in [2], in assay [4], in assay [5], in assay [10] and in assay [7] was “inactive” in each case. The Potency entry in assay [9] is “inactive”. Besides, in assay [3], the compound was called inactive. Moreover, the activity change, positive = activation in assay [6] (at 42.5 µM (top of the series)) was 4.78% (inactive); in assay [6] (at 92.4 µM (top of the series)), -26.2% (inactive). In [8], the Potency result was “inactive and 15.1 µM (active)”.
`CCCCCC1C(=O)CCC1CC(=O)OC` (stereo not given): the Potency result in [1], in [2], in assay [4], in assay [5], in assay [10] and in assay [7] was “inactive” each time. The Potency result in [8] and in [9] was “inactive” each time. For the same compound, the result in assay [3] was inactive. Further, in [6] (at 92.4 µM (top of the series)), the activity change, positive = activation is 0.33% (inactive) and 0.3% (inactive).
For `O=C1CCc2ccccc2O1`, the Potency result in assay [1], in assay [2], in assay [4], in assay [5], in [10] and in assay [7] was “inactive” in each case. Moreover, the Potency result in assay [8] and in assay [9] was “inactive” throughout. Also, in [3], the outcome was inactive. Besides, the activity change, positive = activation in [6] (at 92.4 µM (top of the series)) is -2.99% (inactive) and -9.1% (inactive).
`O=C1OC2(c3ccccc31)c1cc(I)c(O)c(I)c1Oc1c2cc(I)c(O)c1I`: the Potency entry in [1] and in [5] was “inactive” in each case. Besides, the Potency in [2] was 51.1 µM (active); in assay [4], 11.3 µM (active) and 28.7 µM (active) and 8.65 µM (active); in assay [10], 39 µM (active) and 27.9 µM (active); in [7] it was 49.1 µM (active) and inactive; in assay [8], 15.5 µM (active) [middle of 4 runs]; in assay [9] it was 24.6 µM (active) and 12.4 µM (active) and 29.8 µM (active). Moreover, in [3], the outcome was inactive. Further, the activity change, positive = activation is -27.3% (inactive) and -18.3% (inactive) and -7.34% (inactive) in [6] (at 42.5 µM (top of the series)); -20.6% (inactive) in assay [6] (at 92.4 µM (top of the series)).
Take `CC(C)=CCO`: the Potency entry in assay [1], in [2], in [4], in assay [5], in assay [7] and in assay [8] was “inactive” in each case. In [9], the Potency entry is “inactive”. In assay [3], the call was inactive. Further, in assay [6] (at 92.4 µM (top of the series)), the activity change, positive = activation is -0.501% (inactive).
On to `Cc1ccc(S(=O)(=O)NCl)cc1`, for which the Potency result in assay [1], in [2], in assay [4], in assay [5], in [10] and in assay [7] was “inactive” in each case. The Potency entry in assay [8] and in assay [9] was “inactive” in each case. Further, in [3], the result was inactive. In assay [6] (at 92.4 µM (top of the series)), the activity change, positive = activation was 5.11% (inactive) and 6.95% (inactive).
In the case of `O=S1(=O)CCCO1`, the Potency result in [1], in assay [2], in assay [4], in assay [10], in [7] and in [8] was “inactive” in each case. In assay [9], the Potency result was “inactive”. Moreover, in assay [3], the compound was called inactive.
On to `IC(I)I`, for which the Potency entry in [1], in assay [2], in [4], in assay [5], in [7] and in [8] was “inactive” throughout. In addition, the compound was called inactive in [3]. For the same compound, the activity change, positive = activation in assay [6] (at 92.4 µM (top of the series)) was 0.549% (inactive) and 0.511% (inactive). In addition, the Potency was 38.8 µM (active) and 38.9 µM (active) in [10]; 21.8 µM (active) and 4.9 µM (active) in assay [9].
For `C=CCOC(=O)C(=C)C`, the Potency entry in [1], in assay [2], in assay [4], in assay [5], in [10] and in assay [7] was “inactive” each time. Further, the Potency result in [8] and in [9] was “inactive” each time. Also, the compound was called inactive in [3]. Moreover, in assay [6] (at 92.4 µM (top of the series)), the activity change, positive = activation is -1.6% (inactive) and 1.74% (inactive).
As to `[O-]/[N+](=N\O)c1ccccc1`, the Potency result in [1], in assay [2], in [4], in assay [5], in assay [10] and in [7] was “inactive” throughout. Besides, the Potency entry in [8] and in [9] was “inactive” throughout. Further, in [3], the outcome was inactive. Also, the activity change, positive = activation in [6] (at 92.4 µM (top of the series)) was 4.43% (inactive) and 12.7% (inactive).
Consider `CN1CCOCC1`, for which the Potency result in assay [1], in assay [2], in assay [4], in assay [5], in assay [7] and in assay [8] was “inactive” throughout. Also, the Potency entry in assay [9] was “inactive”. The compound was classed as inactive in assay [3]. The activity change, positive = activation in [6] (at 92.4 µM (top of the series)) is -10.1% (inactive) and 3.72% (inactive).
`CCCCCC=O`: the Potency result in assay [1], in [2], in assay [4], in assay [5], in [7] and in assay [8] was “inactive” each time. Further, the Potency result in assay [9] was “inactive”. Also, in [3], the compound was called inactive. The activity change, positive = activation in assay [6] (at 92.4 µM (top of the series)) is 8.48% (inactive) and 5.45% (inactive).
On to `CC1=CC(C)(C)Nc2ccccc21`, for which the Potency result in assay [1], in assay [2], in [4], in [5], in assay [7] and in [8] was “inactive” in each case. The Potency entry in assay [9] was “inactive”. The compound was called inactive in [3]. Further, in assay [6] (at 92.4 µM (top of the series)), the activity change, positive = activation was 1.56% (inactive) and -18.3% (inactive).
With `Cc1ccc([N+](=O)[O-])c(C)c1`, the Potency in assay [1] was 4.37 µM (active) and inactive; in assay [2], 4.5 µM (active) and inactive; in assay [5] it was 12.2 µM (active) and inactive; in assay [7], 38.9 µM (active) and inactive. The outcome in [3] was inactive. Besides, the Potency result in [4], in assay [10], in assay [8] and in assay [9] was “inactive” each time. Moreover, the activity change, positive = activation in [6] (at 92.4 µM (top of the series)) is 6.89% (inactive).
